# Assay results as given in PubChem BioAssay (NCI).
# The panel holds about 83,000 compounds, 20% with a hit somewhere; the sample as a whole holds those more often.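 Plates (96-well) were seeded with cells, treated with compound at one concentration, and incubated for 48 hours before percent growth was determined.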 Values without a mark were called inactive. The source made the active and inactive calls. Rule for the calls: active = growth percent below 10; inactive = the rest.
# Assays:
# Experiment in all cases: NCI-60 one-dose screen, 48 h (100 = growth as untreated, 0 = no growth, -100 = all killed)
# Conditions in all cases: 10 µM unless noted
# NCI-H226 lung = test system: NCI-H226 lung
# NCI-H322M lung = test system: NCI-H322M lung
# HOP-62 NSCLC = test system: HOP-62 NSCLC
# NCI-H460 lung = test system: NCI-H460 lung
# HOP-92 NSCLC = test system: HOP-92 NSCLC
# NCI-H522 lung = test system: NCI-H522 lung
# A549/ATCC NSCLC = test system: A549/ATCC NSCLC
# 786-0 renal = test system: 786-0 renal
# COLO 205 colon = test system: COLO 205 colon
# DU-145 prostate = test system: DU-145 prostate
Compound,growth (NCI-H226 lung),growth (NCI-H322M lung),growth (HOP-62 NSCLC),growth (NCI-H460 lung),growth (HOP-92 NSCLC),growth (NCI-H522 lung),growth (A549/ATCC NSCLC),growth (786-0 renal),growth (COLO 205 colon),growth (DU-145 prostate)
CN(C)c1ccc(-c2c(NC(C)(C)C)nc3c(OCCc4ccccc4)cccn23)cc1,10.6%,12.2%,25.1%,3.22% (active),-27.5% (active),5.7% (active),23.2%,20.8%,-84.6% (active),33.2%
COc1ccc(C(=O)c2cc(C(=O)/C=C/c3c(Cl)cccc3Cl)c3cc(C)ccn23)cc1,103%,98.3%,98.5%,100%,97.3%,91.5%,99.6%,100%,108%,106%
COc1ccc(C(=O)/C=C/c2ccc(Oc3nc(NCCO)nc(N4CCOCC4)n3)c(OC)c2)cc1,92.9%,96.6%,106%,79.8%,104%,66.4%,103%,100%,114%,95%
CC(=NNc1ncnc2ccccc12)c1ccc(S(C)(=O)=O)cc1,96.8%,100%,95%,108%,95.1%,100%,111%,102%,113%,115%
Cc1cc2nc3c4cc(Cl)ccc4n(CC(=O)NCCN(C)C)c3nc2cc1C,25.7%,83.7%,73.7%,-69.9% (active),57.1%,91.8%,89.4%,-92.4% (active),76.8%,94.4%
CCOc1ccc([C@H]2C(C(=O)c3ccc(Cl)cc3)C3(N[C@@H]2c2ccccc2)C(=O)Nc2ccc(Br)cc23)cc1 (stereo not given in full),47.3%,45.6%,54.5%,2.83% (active),16%,51.5%,26%,23%,19.3%,47.6%
O=C1Nc2ccccc2Oc2ccc(S(=O)(=O)CC3CO3)cc21 (stereo not given),95.7%,93.7%,101%,79.5%,88.8%,32.8%,77.2%,98.1%,50.1%,61.2%
O=C(N/N=C/c1ccc([N+](=O)[O-])o1)c1[nH]c2ccc(Br)cc2c1-c1ccccc1,15.8%,41.2%,24.2%,-31.4% (active),-4.17% (active),-26.3% (active),21.6%,-5.08% (active),5.51% (active),16.2%
CC(O)C(NC(=O)C1CCCN1C(=O)CNC(=O)C1CC(=O)NCC(=O)NC(Cc2c[nH]c3ccccc23)C(=O)NC(Cc2ccc(O)cc2)C(=O)NCC(=O)NC(CO)C(=O)NC(CCC(N)=O)C(=O)NC(Cc2c[nH]c3ccccc23)C(=O)N1)C(=O)NCC(=O)NC(CCC(N)=O)C(=O)NC(CCCNC(=N)N)C(=O)NC(CC(=O)O)C(=O)O (stereo not given),107%,95.2%,105%,105%,94%,94.9%,105%,108%,109%,104%
COc1ccc(/C=C2\SC(=Nc3cc(C)[nH]n3)NC2=O)cc1,86.8%,91.9%,85.2%,102%,68.5%,97.4%,102%,99.8%,90.8%,101%
Cc1ccc(C(=O)Nc2cccc(C(F)(F)F)c2)cc1Nc1nc(-c2cnccn2)nc2c1cnn2C,71.6%,73%,46.6%,69.9%,35.3%,73.2%,70.8%,74%,20.4%,96.6%
COc1cc(/C=C/C(=O)c2ccc(F)cc2)ccc1Oc1nc(NCCO)nc(N2CCOCC2)n1,87.8%,97.4%,102%,94.2%,94.2%,64.9%,101%,98.3%,122%,98.4%
CN(C)c1ccc(/C=C2\Cc3c(F)ccc(Br)c3C2=O)cc1,76.3%,85.6%,91.5%,88.7%,91.5%,96.1%,94.1%,98.2%,98.1%,97.5%
N#Cc1ccc(C(=O)CSc2nc(Nc3ccc(S(N)(=O)=O)cc3)c3ccccc3n2)cc1,105%,107%,99.2%,111%,111%,99.8%,108%,105%,117%,107%
O=C1Nc2cc(Cl)ccc2/C1=C\c1ccc(OCc2ccc([N+](=O)[O-])cc2)cc1,81%,75.1%,79.8%,59.9%,45.8%,66.9%,78%,51%,92.9%,79.9%
CCCC(=O)NC(c1ccc2c(c1)OC(F)(F)O2)c1cc(C)c2cccnc2c1O (stereo not given),10.8%,34.2%,15.9%,-4.44% (active),33.5%,18.2%,16.5%,0.74% (active),21.1%,26%
C=C1CC[C@H]2[C@@](C)(CCC3OC(c4ccc(OCc5cn(C6CC(OC(C)=O)C(OC(C)=O)C(COC(C)=O)O6)nn5)cc4)OC[C@]32C)[C@@H]1/C=C/C1=CCOC1=O (stereo not given in full),74.5%,100%,85.5%,85.8%,65.6%,82.2%,82.8%,95.1%,82.3%,90%
C=CCn1c(SCC(=O)c2ccccc2)nnc1-c1c[nH]c2ccccc12,87.8%,102%,92.5%,107%,81.3%,97.8%,100%,101%,122%,109%
CS(=O)(=O)c1ccc(-c2nc3ccccn3c2/C=N/Nc2nc(-c3ccc(Br)cc3)cs2)cc1,108%,111%,121%,104%,116%,99.8%,109%,84.8%,116%,109%
NS(=O)(=O)c1ccc(Nc2nc(Nc3ccccc3)nc(-n3nc(-c4ccccc4)cc3-c3ccccc3)n2)cc1,40.7%,57.2%,63.7%,5.81% (active),26.8%,58.5%,25.9%,20.1%,9.92% (active),32.3%
COc1ccc(C(=O)/C=C/c2ccc(OCc3ccc(C)cc3)c(OC)c2)cc1OC,59.2%,70.4%,101%,60.1%,60.6%,72.3%,63.3%,83.7%,95.3%,70.3%
O=C(CSc1nc2sc3c(c2c(=O)n1-c1ccc(Cl)cc1)CCCC3)NNC(=O)Nc1ccc(Cl)c(C(F)(F)F)c1,53.4%,52.2%,58.8%,11.8%,-12.3% (active),5.53% (active),34%,52.2%,53.4%,32.2%
COC(=O)c1ccc(NC(=S)N2CCc3ccc([N+](=O)[O-])cc3C2)cc1O,100%,101%,91.3%,114%,99.7%,99%,106%,109%,105%,112%
O=c1[nH]c2ccc(Cl)cc2cc1CSc1ccccc1Nc1nccc(-c2ccc(Cl)cc2)n1,115%,101%,101%,95.3%,87.6%,97.3%,86.4%,93.6%,116%,94.5%
N#Cc1ccc(/C=N/NC(=O)c2[nH]c3ccc(Br)cc3c2-c2ccccc2)s1,46.9%,45.9%,26.9%,3.12% (active),33.9%,-22.7% (active),22.4%,10.2%,-13.3% (active),19.3%
Cn1cc(-c2cc(N)n3nc(-c4cn(C)c5ccc(Br)cc45)cc3n2)c2cc(Br)ccc21,109%,86.2%,94.8%,69%,76.9%,102%,91%,94%,118%,60.5%
